From PubChem BioAssay (Tox21)
Inconclusive results are not listed. Calls of active or inactive are those of the source. Unless noted, the call rests on the fitted dose curve; in most records, active means well fitted curve in the direction sought with a large enough effect in the repeat runs; inconclusive means weak or mixed curves; inactive means no such curve, though single readings can be large; an effect the other way counts as inactive or inconclusive. Where a SMILES comes first, the peptide text is derived from it.

Legend:
[1] = qHTS RealTime-Glo MT Cell Viability Assay in HEK293 cells - 24 hour (AID 1224886); further: top concentration of the series differs between compounds; nearly all actives have a fitted effect of over 50% in size
Procedure, shortened: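 HEK293 cells were seeded at 600 cells/well together with NanoLuc luciferase and cell-permeant prosubstrate, preincubated 5 h at 37 C/5% CO2, then given compound in DMSO by pintool. Luminescence from viable-cell prosubstrate reduction was read repeatedly over 40 h.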

[2] = qHTS RealTime-Glo MT Cell Viability Assay in HEK293 cells - 8 hour (AID 1224887); further: top concentration of the series differs between compounds; nearly all actives have a fitted effect of over 50% in size
Procedure, shortened: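 600 cells/well were plated with the nonlytic NanoLuc/prosubstrate reagent, pre-incubated 5 h, then given 23 nL of compound in DMSO. Incubation at 37 C for 40 h, with luminescence from viable-cell-reduced substrate read repeatedly from 0 h.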

[3] = A CellTox Green Cytotoxicity Assay to monitor cytotoxicity in HEK293 cells - 16 hour (AID 1224888); further: nearly all actives have a fitted effect of over 35% in size
Procedure, shortened: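 HEK293 cells, 600/well, were preincubated 5 hours and then exposed to compounds at 37 C for up to 40 hours. A cell-impermeant cyanine dye staining dead-cell DNA was read by fluorescence at 0, 8, 16, 24, 32 and 40 h time points.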

[4] = qHTS RealTime-Glo MT Cell Viability Assay in HepG2 cells - 0 hour (AID 1224889); further: nearly all actives have a fitted effect of over 50% in size
Procedure, shortened: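 HepG2 cells were seeded at 600 cells/well together with NanoLuc luciferase and a cell-permeant prosubstrate, preincubated 5 h at 37 C/5% CO2, then pin-dosed with compounds in DMSO. Nonlytic luminescence from viable cells was read at each time point.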

[5] = A CellTox Green Cytotoxicity Assay to monitor cytotoxicity in HepG2 cells - 8 hour (AID 1224890); further: nearly all actives have a fitted effect of over 45% in size
Procedure, shortened: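 HepG2 cells, 600/well, preincubated 5 h with CellTox Green dye, then exposed to Tox21 compounds in DMSO at 37 C for up to 40 h. Dead-cell DNA fluorescence read at the indicated time point.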

[6] = qHTS assay to identify small molecule antagonists of the estrogen receptor alpha (ER-alpha) signaling pathway using the BG1 cell line in the presence of 0.1 nM 17-beta-estradiol - cell viability counter screen (AID 1259241); further: nearly all actives have a fitted effect of over 40% in size
Procedure, shortened: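 The cell line endogenously expresses full-length ER-alpha and carries four EREs driving luciferase. Cells are cultured 5 days hormone-free, treated 22 hr with compounds and 0.1 nM estradiol, then viability is read by fluorescence.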

[7] = qHTS assay to identify small molecule antagonists of the androgen receptor (AR) signaling pathway using the MDA cell line in the presence of 0.5 nM R1881 - cell viability counter screen (AID 1259242); further: nearly all actives have a fitted effect of over 45% in size
Procedure, shortened: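 MDA-kb2 cells (MMTV-luciferase, AR/GR responsive) were treated with compounds plus 0.5 nM R1881 (final) for 16 hr at 37C, 0% CO2. Viability was then read in the same wells as live-cell protease fluorescence (CellTiter-Fluor, 30 min).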

[8] = target: Androgen receptor (Homo sapiens) (UniProt P10275); assay: qHTS assay to identify small molecule antagonists of the androgen receptor (AR) signaling pathway using the MDA cell line in the presence of 0.5 nM R1881 (AID 1259243); further: nearly all actives have a fitted effect of over 50% in size
Androgen receptor (Homo sapiens), sequence (P10275 whole entry, looked up): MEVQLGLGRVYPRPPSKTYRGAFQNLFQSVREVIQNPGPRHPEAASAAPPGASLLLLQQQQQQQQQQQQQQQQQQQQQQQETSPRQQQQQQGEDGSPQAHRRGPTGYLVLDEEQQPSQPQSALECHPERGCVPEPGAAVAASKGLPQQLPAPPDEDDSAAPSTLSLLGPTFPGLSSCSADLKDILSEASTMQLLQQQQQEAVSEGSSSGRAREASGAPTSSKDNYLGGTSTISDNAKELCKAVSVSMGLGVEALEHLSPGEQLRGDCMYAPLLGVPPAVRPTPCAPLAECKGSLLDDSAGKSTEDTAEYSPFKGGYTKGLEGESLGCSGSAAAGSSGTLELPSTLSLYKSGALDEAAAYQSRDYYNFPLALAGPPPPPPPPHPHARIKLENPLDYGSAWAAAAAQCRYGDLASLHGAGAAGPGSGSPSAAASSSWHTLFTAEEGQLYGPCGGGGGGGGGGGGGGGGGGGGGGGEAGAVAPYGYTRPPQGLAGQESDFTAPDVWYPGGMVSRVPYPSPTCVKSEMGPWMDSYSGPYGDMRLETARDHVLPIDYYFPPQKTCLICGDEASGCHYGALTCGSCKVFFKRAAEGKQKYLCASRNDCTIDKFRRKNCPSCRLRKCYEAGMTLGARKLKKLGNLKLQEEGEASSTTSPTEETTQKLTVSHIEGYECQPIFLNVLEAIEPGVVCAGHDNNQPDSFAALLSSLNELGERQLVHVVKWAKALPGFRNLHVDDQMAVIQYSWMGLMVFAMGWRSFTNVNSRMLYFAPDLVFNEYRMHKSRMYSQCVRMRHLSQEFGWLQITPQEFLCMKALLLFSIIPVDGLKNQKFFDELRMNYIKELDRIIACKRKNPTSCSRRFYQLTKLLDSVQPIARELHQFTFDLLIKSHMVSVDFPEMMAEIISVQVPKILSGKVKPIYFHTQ
Procedure, shortened: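 MDA-kb2 cells (MMTV-luciferase, responsive to AR and GR) at 3,000/well, rested 5 h at 37C, 0% CO2, then given compounds plus 0.5 nM R1881 (final) for 16 hr. Luciferase read with ONE-Glo after 30 min at room temperature.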

[9] = target: Estrogen receptor (Homo sapiens) (UniProt P03372); assay: qHTS assay to identify small molecule antagonists of the estrogen receptor alpha (ER-alpha) signaling pathway using the BG1 cell line in the presence of 0.1 nM 17-beta-estradiol (AID 1259244); further: nearly all actives have a fitted effect of over 50% in size
Estrogen receptor (Homo sapiens), sequence (P03372 whole entry, looked up): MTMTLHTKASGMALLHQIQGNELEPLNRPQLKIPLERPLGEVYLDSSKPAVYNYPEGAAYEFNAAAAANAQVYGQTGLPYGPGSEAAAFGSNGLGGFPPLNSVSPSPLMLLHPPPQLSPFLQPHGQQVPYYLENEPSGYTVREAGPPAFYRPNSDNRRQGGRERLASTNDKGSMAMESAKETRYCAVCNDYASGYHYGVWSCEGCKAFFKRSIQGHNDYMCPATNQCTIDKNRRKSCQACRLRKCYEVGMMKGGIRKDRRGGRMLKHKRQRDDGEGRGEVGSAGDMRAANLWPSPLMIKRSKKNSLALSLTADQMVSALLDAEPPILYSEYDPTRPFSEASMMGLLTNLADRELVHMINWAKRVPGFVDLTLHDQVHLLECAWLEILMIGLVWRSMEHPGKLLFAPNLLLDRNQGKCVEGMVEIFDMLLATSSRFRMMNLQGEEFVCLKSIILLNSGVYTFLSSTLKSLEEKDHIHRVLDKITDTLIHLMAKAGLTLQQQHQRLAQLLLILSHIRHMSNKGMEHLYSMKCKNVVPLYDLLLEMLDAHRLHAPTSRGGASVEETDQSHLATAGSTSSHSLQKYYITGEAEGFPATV
Procedure, shortened: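 VM7Luc4E2 cells (endogenous full-length ER-alpha, 4×ERE-luciferase), kept 5 days in phenol red-free, charcoal-stripped FBS medium; 4,000 cells/well. Compounds added with 0.1 nM (final) 17beta-estradiol, 22 hr at 37C; luminescence read with ONE-Glo after 30 min.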

[10] = qHTS assay to identify small molecule HDAC inhibitors (AID 1259364); further: top concentration of the series differs between compounds; nearly all actives have a fitted effect of over 45% in size
Procedure, shortened: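 Wild-type HCT-116 cells, plated overnight at 37 C, exposed to compounds 2 hr at 37 C; luminogenic HDAC-Glo substrate then added 30 min at room temperature. Luminescence reports relative endogenous class I/II HDAC activity.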

[11] = qHTS assay to identify small molecule HDAC inhibitors - cell viability counter screen (AID 1259365)
Procedure, shortened: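 Viability readout: CellTiter-Glo luminescence. Wild-type HCT-116 cells, 2hr compound treatment following overnight attachment at 37 C.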

[12] = qHTS assay to identify small molecule agonists of the sonic hedgehog signaling (Shh) pathway - cell viability counter screen (AID 1259366); further: nearly all actives have a fitted effect of over 50% in size
Procedure, shortened: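 Viability measured fluorometrically (CellTiter-Fluor, 1hr, 37C) in 3T3 Gli1-Luc reporter cells after 23hr compound exposure within a 24hr incubation at 37C/5% CO2.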

[13] = qHTS assay to identify small molecule antagonists of the sonic hedgehog signaling (Shh) pathway - cell viability counter screen (AID 1259367); further: nearly all actives have a fitted effect of over 55% in size
Procedure, shortened: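 NIH/3T3-derived Gli1-Luc reporter cells (2,000 per well) rested 4 hr at 37 C, then received DMSO compounds plus conditioned medium. After 23 hr of treatment, CellTiter-Fluor was added for 1 hr at 37C and fluorescence read.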

[14] = qHTS assay to identify small molecule agonists of the sonic hedgehog signaling (Shh) pathway (AID 1259368; calls by dose curve;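 further: NIH/3T3-derived 3T3Gli1-Luc cells carrying a stable Gli1-driven firefly luciferase reporter; series mostly up to about 92 µM; nearly all actives have a fitted effect of over 15% in size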)
Procedure, shortened: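 NIH/3T3-derived 3T3Gli1-Luc cells with stably integrated Gli1-driven firefly luciferase, 2,000 cells/well, compounds added after 4 hr. Incubated 24 hr at 37C, 5% CO2; luminescence read after 30 min with luciferase reagent at room temperature.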

[15] = qHTS assay to identify small molecule antagonists of the sonic hedgehog signaling (Shh) pathway (AID 1259369; calls by dose curve; further: nearly all actives have a fitted effect of over 45% in size)
Procedure, shortened: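 NIH/3T3-derived Gli1-Luc reporter cells plated 4 h, dosed with compound, then stimulated with conditioned medium for 24 h at 37 C. Firefly luciferase luminescence read after 30 min with detection reagent at room temperature.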

[16] = target: Estrogen receptor beta (Homo sapiens) (UniProt Q92731); assay: qHTS assay to identify small molecule agonists of the estrogen receptor beta (ER-beta) signaling pathway (AID 1259377; active means well fitted activation curve with a large enough effect in the signal ratio in the repeat runs, not every such curve was filed as active; the % refers to the signal ratio)
Estrogen receptor beta (Homo sapiens), sequence (Q92731 whole entry, looked up): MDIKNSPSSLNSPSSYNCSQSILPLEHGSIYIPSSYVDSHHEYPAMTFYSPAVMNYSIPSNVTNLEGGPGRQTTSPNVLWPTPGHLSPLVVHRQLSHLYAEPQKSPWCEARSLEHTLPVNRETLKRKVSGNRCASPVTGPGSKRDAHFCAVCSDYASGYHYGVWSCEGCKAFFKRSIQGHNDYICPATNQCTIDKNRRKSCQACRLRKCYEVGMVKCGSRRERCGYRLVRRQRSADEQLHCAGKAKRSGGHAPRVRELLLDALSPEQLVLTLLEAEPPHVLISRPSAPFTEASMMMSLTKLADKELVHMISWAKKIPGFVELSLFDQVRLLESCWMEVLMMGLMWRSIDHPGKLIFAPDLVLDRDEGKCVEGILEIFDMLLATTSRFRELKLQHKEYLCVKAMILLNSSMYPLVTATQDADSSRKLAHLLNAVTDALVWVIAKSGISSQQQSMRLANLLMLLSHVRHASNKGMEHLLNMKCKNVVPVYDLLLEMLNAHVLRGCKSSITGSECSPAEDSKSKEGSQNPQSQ
Procedure, shortened: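 A UAS-controlled beta-lactamase reporter in ER-beta-UAS-bla HEK293T cells reports receptor activation. Compounds act for 16 hr at 37C in 2% charcoal-stripped serum, and a FRET substrate is read by fluorescence after 2 hours.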

[17] = target: Estrogen receptor beta (Homo sapiens) (UniProt Q92731); assay: qHTS assay to identify small molecule antagonists of the estrogen receptor beta (ER-beta) signaling pathway (AID 1259378; active means well fitted inhibition curve with a large enough effect in the signal ratio in the repeat runs, not every such curve was filed as active; the % refers to the signal ratio)
Procedure, shortened: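 ER-beta-UAS-bla HEK293T (GripTite) cells in 2% charcoal-stripped FBS medium were preincubated 6 hr at 37C, dosed with compound, then stimulated with 1 nM E2 (final) for 16 hr; beta-lactamase reporter read by B/G FRET fluorescence after 2 hr substrate loading.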

[18] = qHTS assay to identify small molecule agonists of the androgen receptor (AR) signaling pathway in the presence of an antagonist - cell viability counter screen (AID 1259379);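 further: MDA-kb2 human breast cancer cells carrying an MMTV luciferase reporter; series mostly up to about 92 µM; nearly all actives have a fitted effect of over 25% in size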
Procedure, shortened: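 MDA-kb2 cells (MMTV-luciferase, AR/GR), 3,000/well, 5 h attachment, then 3.0 µM nilutamide (final) and compounds at 15 concentrations. Viability by CellTiter-Fluor fluorescence after 16 h at 37 °C, 0% CO2, in the reporter wells.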

[19] = qHTS assay to identify small molecule agonists of the estrogen receptor beta (ER-beta) signaling pathway - cell viability counter screen (AID 1259380); further: nearly all actives have a fitted effect of over 30% in size
Procedure, shortened: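 ER-beta-UAS-bla HEK293T cells in medium with 2% charcoal-stripped FBS, pre-incubated 6 hr, then treated 16 hr at 37C. Cytotoxicity read in the same wells by CellTiter-Glo luminescence after 30 min at room temperature.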

[20] = qHTS assay to identify small molecule phospholipidosis (PLD) inducers (AID 1259344; active means well fitted curve in the direction sought with a large enough effect; an effect the other way counts as inactive or inconclusive)
Procedure, shortened: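 HepG2 cells on collagen I, attached 4 h at 37 C, were co-treated with compound and LipidTOX Red dye for 24 h at 37 C, then fixed with paraformaldehyde plus Hoechst 33342 and imaged by high-content microscopy for phospholipid accumulation.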
On the % scale 0 is the no-effect control and ±100 the full control effect.

O=C(CCCl)NCCc1ccccc1
inactive: Potency [1] | Potency [2] | Potency [3] | Potency [4] | Potency [5] | outcome [6] | outcome [7] | Potency [8] | outcome [9] | Potency [10] | outcome [11] | outcome [12] | outcome [13] | outcome [14] | Potency [15] | Potency [16] | Potency [17] | outcome [18] | outcome [19]

CC(=O)c1cc(C)oc1C
inactive: Potency [1] | Potency [2] | Potency [3] | Potency [4] | Potency [5] | outcome [6] | outcome [7] | Potency [8] | Potency [10] | outcome [11] | outcome [12] | outcome [13] | outcome [14] | Potency [15] | Potency [16] | Potency [17] | outcome [18] | outcome [19]

CCO[Si](CC)(OCC)OCC
inactive: Potency [1] | Potency [2] | Potency [3] | Potency [4] | Potency [5] | outcome [6] | outcome [7] | Potency [8] | outcome [9] | Potency [10] | outcome [11] | outcome [12] | outcome [13] | outcome [14] | Potency [15] | Potency [17] | outcome [18] | outcome [19]

CC(=O)O[C@H]1C[C@@H]2CC[C@@]1(C)C2(C)C
inactive: Potency [1] | Potency [2] | Potency [3] | Potency [4] | Potency [5] | outcome [6] | outcome [7] | Potency [8] | outcome [12] | outcome [13] | outcome [14] | Potency [16] | outcome [18] | outcome [19]

C=CCOC(=O)CCCCCC
inactive: Potency [1] | Potency [2] | Potency [3] | Potency [4] | Potency [5] | outcome [6] | outcome [7] | Potency [8] | Potency [10] | outcome [11] | outcome [12] | outcome [14] | Potency [15] | Potency [17] | outcome [18] | outcome [19]

CCCCCCCCCOC(=O)c1ccccc1C(=O)OCCCCCCCCC
inactive: Potency [1] | Potency [2] | Potency [3] | Potency [4] | Potency [5] | outcome [6] | outcome [7] | Potency [8] | outcome [9] | Potency [10] | outcome [11] | outcome [12] | outcome [13] | outcome [14] | Potency [15] | Potency [16] | Potency [17] | outcome [18]

COc1ccc(CCO)cc1
inactive: Potency [1] | Potency [2] | Potency [3] | Potency [4] | Potency [5] | outcome [6] | outcome [7] | Potency [8] | Potency [10] | outcome [11] | outcome [12] | outcome [13] | outcome [14] | Potency [15] | outcome [18]

CCOc1ccccc1OCC1CNCCO1 (stereo not given)
inactive: Potency [1] | Potency [2] | Potency [3] | Potency [4] | Potency [5] | outcome [6] | outcome [7] | Potency [8] | outcome [9] | Potency [10] | outcome [11] | outcome [12] | outcome [13] | outcome [14] | Potency [15] | Potency [16] | Potency [17] | outcome [18]

CC(=O)O[C@@H]1CC2CCC1(C)C2(C)C (stereo not given in full)
inactive: Potency [1] | Potency [2] | Potency [3] | Potency [4] | Potency [5] | outcome [6] | outcome [7] | Potency [8] | outcome [20] | Potency [10] | outcome [11] | outcome [12] | outcome [13] | outcome [14] | Potency [15] | Potency [16] | Potency [17] | outcome [18] | outcome [19]

O=C(O)CSCC(=O)NC1CCSC1=O (stereo not given)
inactive: Potency [1] | Potency [2] | Potency [3] | Potency [4] | Potency [5] | outcome [6] | outcome [7] | Potency [8] | PLD induction [20] 5.58% [at 7.66 µM] | Potency [10] | outcome [11] | outcome [12] | outcome [13] | outcome [14] | Potency [15] | Potency [17] | outcome [18] | outcome [19]

CCO
inactive: Potency [1] | Potency [2] | Potency [3] | Potency [4] | Potency [5] | outcome [6] | outcome [7] | Potency [8] | outcome [9] | Potency [10] | outcome [11] | outcome [12] | outcome [14] | Potency [15] | Potency [16] | outcome [18] | outcome [19]

COCCc1ccccn1
inactive: Potency [1] | Potency [2] | Potency [3] | Potency [4] | Potency [5] | outcome [6] | outcome [7] | Potency [8] | outcome [9] | Potency [10] | outcome [11] | outcome [12] | outcome [13] | outcome [14] | Potency [15] | outcome [18] | outcome [19]

COc1cc(/C=C/C(N)=O)cc(OC)c1OC
inactive: Potency [1] | Potency [2] | Potency [3] | Potency [4] | Potency [5] | outcome [6] | outcome [7] | Potency [8] | outcome [9] | Potency [10] | outcome [12] | outcome [14] | Potency [15] | Potency [16] | Potency [17] | outcome [18] | outcome [19]

CC(=O)N[C@@H](CO)C(=O)N[C@@H](CC(=O)O)C(=O)N[C@@H](CCCCN)C(=O)N1CCC[C@H]1C(=O)O (Ac-SDKP-OH)
inactive: Potency [1] | Potency [2] | Potency [3] | Potency [4] | Potency [5] | outcome [6] | outcome [7] | Potency [8] | Potency [10] | outcome [11] | outcome [12] | outcome [13] | outcome [14] | Potency [15] | Potency [17] | outcome [18]

CCCCC1CCC(O)CC1 (stereo not given)
inactive: Potency [1] | Potency [2] | Potency [3] | Potency [4] | Potency [5] | outcome [6] | outcome [7] | Potency [8] | Potency [10] | outcome [12] | outcome [13] | outcome [14] | Potency [15] | outcome [18] | outcome [19]
